Test results: publication PMC5540273 (PLoS ONE, 2017)

Tests used:
Details in all cases: concentration: 1 μM, replicates: in singlicate; n = 1
DCAMKL2 = tested on: T1, DCAMKL2
T1 construct: gene DCLK2

DCAMKL3 = tested on: T2, DCAMKL3
T2 construct: gene DCLK3

DDR1 = tested on: DDR1
DDR2 = tested on: DDR2
DLK = tested on: T3, DLK
T3 construct: gene MAP3K12

DMPK2 = tested on: T4, DMPK2
T4 construct: gene CDC42BPG

DMPK = tested on: DMPK
DRAK1 = tested on: T5, DRAK1
T5 construct: gene STK17A

DRAK2 = tested on: T6, DRAK2
T6 construct: gene STK17B

DYRK1A = tested on: DYRK1A
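Further: KINOMEscan kinase panel screen.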

SMILES | %Inh (DCAMKL2) [%] | %Inh (DCAMKL3) [%] | %Inh (DDR1) [%] | %Inh (DDR2) [%] | %Inh (DLK) [%] | %Inh (DMPK2) [%] | %Inh (DMPK) [%] | %Inh (DRAK1) [%] | %Inh (DRAK2) [%] | %Inh (DYRK1A) [%]
Nc1ncc(-c2cn[nH]c2)c2scc(-c3ccc4c(c3)CCN4C(=O)Cc3ccccc3)c12 [GSK2593067] | 5 | 0 | 98.4 | 22 | 18 | 90.3 | 0 | 0 | 0 | 20
Cl.Cl.NC(CNC(=O)c1cc(Br)c(-c2ccnc3[nH]ccc23)s1)c1ccccc1 (centres unmarked) [GSK1322949] | 18 | 0 | 0 | 29 | 43 | 59 | 72 | 93.8 | 4 | 84
Cl.O=C(Nc1ccc(Oc2ccc3[nH]c(NC(=O)c4ccco4)nc3c2)cc1)Nc1cc(C(F)(F)F)ccc1F [GW683134] | 7 | 0 | 100 | 95.7 | 22 | 0 | 0 | 0 | 0 | 13
COc1cccc(NC(=O)NCCNc2ccnc(Nc3ccc(F)cc3)n2)c1 [GSK1379879] | 0 | 0 | 7 | 1 | 21 | 0 | 0 | 0 | 31 | 10
COc1ccc(NC(=O)c2ccoc2)cc1-c1ccc(C(=O)NCC2CC2)cc1 [GW810437] | 17 | 12 | 0 | 50 | 0 | 0 | 1 | 6 | 7 | 0
Fc1cc(Cl)ccc1Nc1ccnc2cc(-c3ccc(CN4CCOCC4)o3)ccc12 [GW560109] | 0 | 0 | 97.9 | 60 | 28 | 0 | 16 | 0 | 0 | 11
COc1cc(Nc2nccc(N3CCC(NS(=O)(=O)c4ccc(NC(C)=O)cc4)CC3)n2)cc(OC)c1OC [GSK1379825] | 1 | 0 | 0 | 14 | 76 | 83 | 0 | 0 | 0 | 25
N#Cc1cnc2cc(-c3cnc(CNCCN4CCOCC4)s3)ccc2c1Nc1ccc(Oc2ccccc2)cc1 [GW664114] | 0 | 0 | 21 | 11 | 91.2 | 0 | 0 | 2 | 0 | 38
Nc1cccc(-c2ccc3c(N)n[nH]c3c2)c1 [GSK2193613] | 0 | 0 | 0 | 0 | 43 | 0 | 33 | 95.1 | 0 | 24
Nc1ncc(-c2ccc3nccc(-c4ccncc4)c3c2)cc1S(=O)(=O)N1CCCCC1 [GSK1693850] | 0 | 0 | 2 | 12 | 42 | 15 | 0 | 0 | 5 | 8
CCNc1nccc(-c2c(-c3ccc(F)cc3)ncn2C2CCN(C)CC2)n1 | 0 | 5 | 70 | 4 | 0 | 8 | 0 | 16 | 0 | 0
Cc1ccc(NC(=O)c2ccc(Cl)c(Cl)c2)cc1-c1ccc(C(=O)Nc2ccncc2)cc1 [GSK1398460] | 10 | 17 | 100 | 69 | 0 | 0 | 0 | 0 | 3 | 14
c1ccc(Oc2ccc(Nc3ccnc4cc(-c5ccc(CN6CCCCC6)o5)ccc34)cc2)nc1 [GW567143] | 8 | 25 | 30 | 35 | 79 | 0 | 0 | 0 | 0 | 26
CCn1cnc2c(NCc3ccccc3)ncnc21 [SKF-96418] | 0 | 0 | 0 | 38 | 0 | 1 | 0 | 0 | 0 | 0
Cn1cc(-c2cnc(N)c3c(-c4ccc5c(c4)CCN5C(=O)Cc4ccccc4)csc23)cn1 [GSK2593074] | 0 | 5 | 97.7 | 24 | 0 | 81 | 0 | 0 | 9 | 0
COC(=O)Nc1nc2ccc(Oc3ccc(NC(=O)Nc4cc(C(F)(F)F)ccc4F)cc3)cc2[nH]1.Cl [GW654607] | 0 | 36 | 100 | 94.2 | 13 | 9 | 0 | 0 | 1 | 13

SMILES | %Inh (DCAMKL2) [%] | %Inh (DCAMKL3) [%] | %Inh (DDR1) [%] | %Inh (DDR2) [%] | %Inh (DLK) [%] | %Inh (DMPK2) [%] | %Inh (DMPK) [%] | %Inh (DRAK1) [%] | %Inh (DRAK2) [%] | %Inh (DYRK1A) [%]
COC(=O)Nc1nc2ccc(Oc3ccc(CC(=O)Nc4cc(C(F)(F)F)ccc4F)cc3)cc2[nH]1 [GW680903] | 0 | 0 | 100 | 97.4 | 30 | 0 | 0 | 54 | 0 | 13
O=C(O)C(F)(F)F.O=c1[nH]ccc2nc(N[C@@H]3CCNC3)nc(Nc3cc(Cl)cc(Cl)c3)c12 [GSK2188764] | 52 | 82 | 0 | 18 | 43 | 41 | 98.3 | 99.7 | 79 | 3
Fc1cc(Cl)ccc1Nc1ccnc2cc(-c3ccc(CN4CCSCC4)o3)ccc12 [GW560106] | 0 | 42 | 96.1 | 69 | 46 | 0 | 8 | 23 | 0 | 0
Cl.N#CCc1ccc(Nc2nccc(Nc3ccc(Oc4ccccc4)cc3)n2)cc1 [GW639905] | 0 | 1 | 32 | 5 | 35 | 0 | 0 | 22 | 0 | 19
Cc1nn2c(=O)cc(N3CCO[C@H](C)C3)nc2n1Cc1cccc(Cl)c1Cl [GSK2373693] | 6 | 34 | 18 | 0 | 0 | 0 | 1 | 0 | 11 | 48
CN(c1ccc2c(c1)nc(NCc1ccccc1)n2C)c1ccnc(Nc2ccc(CS(C)(=O)=O)cc2)n1.Cl [GW811603] | 0 | 99.4 | 99.5 | 100 | 14 | 0 | 9 | 0 | 0 | 5
N#CC1(c2cccc(C(=O)Nc3cccc(Oc4ccc5nc(NC(=O)C6CC6)sc5n4)c3)c2)CC1 | 0 | 0 | 98.6 | 99.2 | 0 | 6 | 5 | 2 | 7 | 0
COc1cc(Nc2nccc(N3CCC(NC(=O)Nc4ccc5c(c4)OCO5)C3)n2)cc(OC)c1OC (centres unmarked) [GSK1379766] | 7 | 0 | 0 | 6 | 53 | 10 | 0 | 0 | 4 | 12
Cc1cccc(Nc2nc(NCCN)ncc2C(N)=O)c1 [GSK1292139] | 0 | 0 | 0 | 20 | 62 | 60 | 14 | 58 | 68 | 2
O=C(Nc1n[nH]c2nc(-c3ccccc3)ccc12)C1CC1 [SB-708999] | 6 | 0 | 3 | 32 | 0 | 50 | 0 | 0 | 0 | 15
COc1cccc(C2=C(Nc3cccc(O)c3)C(=O)NC2=O)c1 [SB-390771] | 0 | 31 | 0 | 17 | 26 | 0 | 0 | 0 | 0 | 57
CN(C)c1ncnc2nc[nH]c12 [SKF-31736] | 0 | 0 | 0 | 35 | 12 | 0 | 2 | 0 | 0 | 0
Cn1cc(-c2ccc3c(c2)CCN3C(=O)Cc2cc(F)cc(F)c2F)c2c(N)ncnc21 [GSK2634140] | 0 | 0 | 72 | 27 | 31 | 56 | 0 | 0 | 0 | 16
Cc1ccc(O)cc1Nc1ccnc2ccc(C(C)(C)C)cc12 [GW856805] | 18 | 0 | 40 | 60 | 0 | 5 | 3 | 12 | 0 | 0
Cc1ccccc1CC(=O)N1CCc2cc(-c3cn(C)c4ncnc(N)c34)ccc21 [GSK2603346] | 0 | 0 | 56 | 13 | 4 | 74 | 0 | 0 | 0 | 17
O=C(O)C(F)(F)F.O=c1[nH]ccc2nc(N[C@@H]3CCNC3)nc(Nc3ccc4c(c3)S(=O)(=O)CC4)c12 [GSK2181306] | 84 | 98.4 | 0 | 5 | 72 | 45 | 97.5 | 99.5 | 92.1 | 35
